High-throughput results as filed in PubChem BioAssay.
Sampled rows, rich in hits. Any-hit rate of the full collection: about 3.5%.
mHTT CaM bind: mutant huntingtin-calmodulin interaction inhibitors – biochemical, AlphaScreen, primary screen | inhibition, % at 15 µM | AlphaScreen His-mHTT/GST-CaM binding, luminescence | 3.6% of 190,000 active | AID 1671202, 2021;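 note: 0% = both proteins with DMSO and 100% = one protein alone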
Target sequence (P42858 whole entry, looked up, stated change not applied): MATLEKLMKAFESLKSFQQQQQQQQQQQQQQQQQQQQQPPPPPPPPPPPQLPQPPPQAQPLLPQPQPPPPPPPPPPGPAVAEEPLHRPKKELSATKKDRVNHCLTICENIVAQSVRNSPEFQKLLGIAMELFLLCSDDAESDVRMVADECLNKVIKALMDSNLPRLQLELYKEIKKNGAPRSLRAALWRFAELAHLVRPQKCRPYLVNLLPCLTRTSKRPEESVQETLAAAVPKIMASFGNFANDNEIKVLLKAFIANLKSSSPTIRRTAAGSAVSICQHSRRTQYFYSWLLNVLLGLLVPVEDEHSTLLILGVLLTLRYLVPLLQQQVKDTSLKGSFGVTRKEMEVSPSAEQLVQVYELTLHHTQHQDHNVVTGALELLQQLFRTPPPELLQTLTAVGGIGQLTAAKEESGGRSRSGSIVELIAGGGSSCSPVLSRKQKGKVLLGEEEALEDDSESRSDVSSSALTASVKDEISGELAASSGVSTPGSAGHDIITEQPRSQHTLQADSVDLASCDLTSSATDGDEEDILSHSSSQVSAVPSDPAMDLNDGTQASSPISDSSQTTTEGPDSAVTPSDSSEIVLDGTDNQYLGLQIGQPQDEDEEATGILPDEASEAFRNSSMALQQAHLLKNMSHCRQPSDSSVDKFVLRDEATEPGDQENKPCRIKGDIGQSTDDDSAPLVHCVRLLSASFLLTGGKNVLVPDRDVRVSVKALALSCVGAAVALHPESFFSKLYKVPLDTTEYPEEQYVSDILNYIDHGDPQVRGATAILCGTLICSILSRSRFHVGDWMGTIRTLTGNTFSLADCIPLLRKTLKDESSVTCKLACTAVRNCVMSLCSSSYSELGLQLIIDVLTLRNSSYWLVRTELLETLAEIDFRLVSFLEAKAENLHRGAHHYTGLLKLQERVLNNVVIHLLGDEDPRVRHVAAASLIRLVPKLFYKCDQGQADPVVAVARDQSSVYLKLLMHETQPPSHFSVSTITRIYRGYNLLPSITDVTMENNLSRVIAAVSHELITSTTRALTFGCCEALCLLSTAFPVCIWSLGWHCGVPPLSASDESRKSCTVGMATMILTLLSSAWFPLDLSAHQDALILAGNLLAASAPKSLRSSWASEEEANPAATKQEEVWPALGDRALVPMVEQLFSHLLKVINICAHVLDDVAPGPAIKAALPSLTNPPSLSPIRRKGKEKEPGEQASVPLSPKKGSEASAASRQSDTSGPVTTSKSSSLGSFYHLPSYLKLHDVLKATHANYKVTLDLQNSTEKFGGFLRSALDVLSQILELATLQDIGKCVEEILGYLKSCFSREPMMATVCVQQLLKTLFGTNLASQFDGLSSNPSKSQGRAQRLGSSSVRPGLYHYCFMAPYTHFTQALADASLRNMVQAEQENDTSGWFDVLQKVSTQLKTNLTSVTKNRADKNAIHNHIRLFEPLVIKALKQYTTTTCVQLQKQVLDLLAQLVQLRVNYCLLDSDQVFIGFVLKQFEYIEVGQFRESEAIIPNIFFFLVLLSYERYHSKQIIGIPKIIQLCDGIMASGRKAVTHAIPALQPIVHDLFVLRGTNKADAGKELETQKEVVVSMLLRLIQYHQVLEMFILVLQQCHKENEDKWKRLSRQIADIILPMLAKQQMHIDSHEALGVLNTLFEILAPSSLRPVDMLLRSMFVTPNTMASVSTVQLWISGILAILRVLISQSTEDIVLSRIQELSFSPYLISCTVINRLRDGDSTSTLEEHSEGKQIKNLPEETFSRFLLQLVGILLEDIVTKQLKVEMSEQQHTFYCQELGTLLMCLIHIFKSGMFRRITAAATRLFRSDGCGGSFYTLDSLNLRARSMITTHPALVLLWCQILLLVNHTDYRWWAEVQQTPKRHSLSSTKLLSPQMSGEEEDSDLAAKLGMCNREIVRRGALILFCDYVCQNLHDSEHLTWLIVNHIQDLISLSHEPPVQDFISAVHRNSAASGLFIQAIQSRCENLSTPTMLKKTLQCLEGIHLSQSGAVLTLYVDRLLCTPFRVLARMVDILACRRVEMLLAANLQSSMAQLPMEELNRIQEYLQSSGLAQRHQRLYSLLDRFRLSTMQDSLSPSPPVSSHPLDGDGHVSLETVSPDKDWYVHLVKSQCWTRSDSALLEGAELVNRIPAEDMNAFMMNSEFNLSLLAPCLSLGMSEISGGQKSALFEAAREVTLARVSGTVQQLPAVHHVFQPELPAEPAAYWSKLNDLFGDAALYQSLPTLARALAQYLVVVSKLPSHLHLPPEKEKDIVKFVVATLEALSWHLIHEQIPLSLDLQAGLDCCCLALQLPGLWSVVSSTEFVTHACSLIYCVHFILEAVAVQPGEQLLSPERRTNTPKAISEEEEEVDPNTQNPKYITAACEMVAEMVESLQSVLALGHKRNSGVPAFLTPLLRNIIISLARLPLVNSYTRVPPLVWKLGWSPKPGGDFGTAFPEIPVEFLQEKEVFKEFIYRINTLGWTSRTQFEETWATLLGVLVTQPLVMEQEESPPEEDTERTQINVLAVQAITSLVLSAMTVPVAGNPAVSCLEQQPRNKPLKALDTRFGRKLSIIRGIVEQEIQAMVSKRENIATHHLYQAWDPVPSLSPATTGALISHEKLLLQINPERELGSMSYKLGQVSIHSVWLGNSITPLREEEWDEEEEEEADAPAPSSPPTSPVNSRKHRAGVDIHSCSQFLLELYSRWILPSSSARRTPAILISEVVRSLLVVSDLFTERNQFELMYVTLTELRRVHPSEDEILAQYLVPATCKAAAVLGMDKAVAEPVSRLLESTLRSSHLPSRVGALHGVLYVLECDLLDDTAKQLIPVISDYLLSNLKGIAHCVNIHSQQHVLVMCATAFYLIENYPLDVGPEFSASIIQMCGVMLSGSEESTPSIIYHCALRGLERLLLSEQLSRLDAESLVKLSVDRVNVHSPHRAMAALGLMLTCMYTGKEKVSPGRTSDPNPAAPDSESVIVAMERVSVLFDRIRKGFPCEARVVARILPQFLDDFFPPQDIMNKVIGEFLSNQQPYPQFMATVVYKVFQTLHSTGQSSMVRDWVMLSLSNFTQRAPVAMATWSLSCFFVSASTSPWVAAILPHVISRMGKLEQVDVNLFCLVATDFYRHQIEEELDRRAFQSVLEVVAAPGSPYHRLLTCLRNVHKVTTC
Pf apPOL inh: Pf-apPOL inhibitors, biochemical, fluorescence. Plasmodium falciparum apicoplast DNA polymerase (apPOL). Recombinant Pf-apPOL, molecular beacon fluorescence, 1.5 h. inhibition, % at 10 µM. 0.25% of 210,000 active. AID 1794808, 2022
* = called active by the depositor. Cut-off read from the data, not from the text of the source: active = inhibition above about 50%; inactive = the rest.

Results for CCCCC1CCC(C(=O)NCC2(N(C)C)CCCCC2)CC1 (stereo unspecified) ?
mHTT CaM bind: 2.0; Pf apPOL inh: -2.5

How did O=C(Nc1ccccc1)/C(=C\c1cccc([N+](=O)[O-])c1)NC(=O)c1ccc(Br)o1 do in these assays?
mHTT CaM bind: -6.6; Pf apPOL inh: -2.4

What do the screens show for `COc1ccc(OC)c(C2c3cccn3CCN2S(=O)(=O)c2ccc([N+](=O)[O-])cc2)c1` (stereo unspecified)?
mHTT CaM bind: 23.8; Pf apPOL inh: -2.2

What do the screens show for `CC1CCCC(C)N1C(=C(Cl)Cl)C(=C1SCCS1)[N+](=O)[O-]` (stereo unspecified)?
mHTT CaM bind: 72.0*; Pf apPOL inh: -2.2

Results for CC1=CC(=NS(=O)(=O)c2ccc(Br)cc2)C=C(C)C1=O ?
mHTT CaM bind: 52.0*; Pf apPOL inh: -4.7

How did COc1cccc(-n2nc(C(=O)N3CCN(c4cccc(Cl)c4)CC3)c3ccccc3c2=O)c1 do in these assays?
mHTT CaM bind: 61.0*; Pf apPOL inh: -1.8

How did Nc1ccccc1-c1nnc(SCc2ccccc2)[nH]c1=O do in these assays?
mHTT CaM bind: 2.0; Pf apPOL inh: 4.4

How did COc1ccc(Nc2nc(-c3ccc(Cl)c(Cl)c3)cs2)cc1 do in these assays?
mHTT CaM bind: 39.6; Pf apPOL inh: -5.6

How did Oc1ccc(-c2csc(Nc3ccccn3)n2)c(O)c1 do in these assays?
mHTT CaM bind: 96.0*; Pf apPOL inh: 1.5

What do the screens show for `Cc1[nH]nc(SCC(=O)Nc2cc(Cl)ccc2O)c1[N+](=O)[O-]`?
mHTT CaM bind: 52.0*; Pf apPOL inh: -6.6

How did COc1cccc(C2CC(=O)Nc3n[nH]c(C)c32)c1 (stereo unspecified) do in these assays?
mHTT CaM bind: -6.6; Pf apPOL inh: 2.4

What do the screens show for `COc1ccc(C2C3=C(CC(C)(C)CC3=O)N=C3c4ccccc4C(=O)C32)cc1OC` (stereo unspecified)?
mHTT CaM bind: 64.0*; Pf apPOL inh: 2.9

How did COc1ccccc1C(NC(=O)C1CCCCC1)c1ccc2cccnc2c1O (stereo unspecified) do in these assays?
mHTT CaM bind: 100.0*; Pf apPOL inh: 0.4

Results for Cc1ccccc1N1CCN(C(=O)c2ccc(Cl)cc2)C(C)C1=O (stereo unspecified) ?
mHTT CaM bind: 1.5; Pf apPOL inh: -4.2

Results for CC(=O)c1ccc(NC(=O)c2sc3nc(C)cc(C)c3c2N)cc1 ?
mHTT CaM bind: -1.9; Pf apPOL inh: -2.7

What do the screens show for `CC1CN(C(=O)Nc2ccccc2Cl)c2cc(Cl)ccc2O1` (stereo unspecified)?
mHTT CaM bind: -43.1; Pf apPOL inh: 2.3

How did Cc1cccc(-c2cc3n(n2)CCCN(C(=O)c2cccc(C#N)c2)C3)c1 do in these assays?
mHTT CaM bind: 27.0; Pf apPOL inh: -3.6

Results for Cc1ccc(N2NC(=O)/C(=C\c3ccc(C)c([N+](=O)[O-])c3)C2=O)cc1Cl ?
mHTT CaM bind: 62.0*; Pf apPOL inh: -7.7

Results for CCOc1ccc(-c2nn(-c3ccccc3)cc2C=NC2CCS(=O)(=O)C2)cc1C (stereo unspecified) ?
mHTT CaM bind: -45.0; Pf apPOL inh: 0.0

How did Clc1cccc(C2CC(c3ccc(I)cc3)Nc3ncnn32)c1 (stereo unspecified) do in these assays?
mHTT CaM bind: 51.0*; Pf apPOL inh: -2.8

Results for CC(=O)N1c2ccc(S(=O)(=O)Nc3cc(C)cc(C)c3)cc2CC1C (stereo unspecified) ?
mHTT CaM bind: 7.0; Pf apPOL inh: 4.1

Results for Cn1cccc1-c1cc2n(n1)CCCN2C(=O)CCC(=O)N1CCc2ccccc2C1 ?
mHTT CaM bind: 54.4*; Pf apPOL inh: -0.8

What do the screens show for `Cn1nnc2c(=O)n(CC(=O)Nc3ccc(OC(F)(F)F)cc3)cnc21`?
mHTT CaM bind: -2.2; Pf apPOL inh: -4.1

Results for CC1(C)C(C=C(Cl)Cl)C1C(=O)Nc1ccc(Cl)c(Cl)c1 (stereo unspecified) ?
mHTT CaM bind: -21.0; Pf apPOL inh: -5.8

How did Nc1ccc(N=Nc2ccccc2)c(N)n1 do in these assays?
mHTT CaM bind: 52.5*

Results for Cc1ccc(CCNC(=O)c2c[nH]n3c(=O)c(Cc4ccccc4F)c(C)nc23)cc1 ?
mHTT CaM bind: 31.0; Pf apPOL inh: -14.7

Results for CC(=O)C1=C(C)NC(SCC(=O)c2ccc(F)cc2)=C(C#N)C1c1cccc([N+](=O)[O-])c1 (stereo unspecified) ?
mHTT CaM bind: 38.0; Pf apPOL inh: 0.3

Results for COc1ccc(NC(=O)CN2C(=O)CC(c3ccco3)Sc3ccccc32)c(OC)c1 (stereo unspecified) ?
mHTT CaM bind: 92.1*; Pf apPOL inh: -2.6

What do the screens show for `Cc1cccc(N=c2scc(-c3ccc(F)cc3)n2CCO)c1`?
mHTT CaM bind: 65.0*; Pf apPOL inh: -1.9

How did CC(=O)N=c1sccn1CC(=O)c1ccc(-c2ccccc2)cc1 do in these assays?
mHTT CaM bind: 8.0; Pf apPOL inh: 0.8

How did CCc1nn(-c2ccc(C)cc2)c(CC)c1C(=O)N1CCN(CC)CC1 do in these assays?
mHTT CaM bind: 15.8; Pf apPOL inh: -2.4

How did COc1cccc2c1OC(c1cccc(Cl)c1)N1N=C(c3ccco3)CC21 (stereo unspecified) do in these assays?
mHTT CaM bind: 12.0; Pf apPOL inh: -28.2

What do the screens show for `N#Cc1c2c(c(NCCCN3CCOCC3)n3c1nc1ccccc13)CCC2`?
mHTT CaM bind: 6.0; Pf apPOL inh: 67.1*

Results for Cc1ccc(-n2nc3c(c2NC(=O)c2ccc(C)c(C)c2)CS(=O)(=O)C3)c(C)c1 ?
mHTT CaM bind: 24.0; Pf apPOL inh: -3.7

What do the screens show for `CC1CCCCC1NC(=O)C(=O)c1c[nH]c2ccccc12` (stereo unspecified)?
mHTT CaM bind: 2.2; Pf apPOL inh: -3.4

How did CC(Oc1ccccc1)C(=O)N1CCC(n2nc(-c3ccsc3)ccc2=O)CC1 (stereo unspecified) do in these assays?
mHTT CaM bind: 71.2*; Pf apPOL inh: 1.9

What do the screens show for `COc1ccc(Cl)cc1-c1nc(C=Nc2cc(Cl)ccc2Cl)c(O)o1`?
mHTT CaM bind: 10.0; Pf apPOL inh: 0.2

How did O=C(Nc1ccc2c(c1)CCCN2C(=O)C1CC1)c1cc(Br)ccc1Cl do in these assays?
mHTT CaM bind: -7.8; Pf apPOL inh: -4.2

How did CCCC(=O)Nc1nc2n(n1)C(c1ccccc1)C=C(c1ccccc1)N2 (stereo unspecified) do in these assays?
mHTT CaM bind: 44.0; Pf apPOL inh: 1.4

What do the screens show for `COc1cccc2c1OC1(CCC(C)CC1)N1N=C(c3cccs3)CC21` (stereo unspecified)?
mHTT CaM bind: 36.0; Pf apPOL inh: -15.2

Results for CCOc1ccccc1C(=O)N1CCc2c(c(C(=O)NCc3cccc(C)c3)nn2C)C1 ?
mHTT CaM bind: 42.5; Pf apPOL inh: -11.3

What do the screens show for `COc1cc(/C=C2/SC(c3ccc(C)cc3)=NC2=O)ccc1O`?
mHTT CaM bind: 53.0*; Pf apPOL inh: 0.7

Results for COc1ccc(OC)c(S(=O)(=O)c2ccc([N+](=O)[O-])cc2Cl)c1 ?
Pf apPOL inh: -9.9

What do the screens show for `Cc1noc(C)c1C(=O)N1CCN(C2c3ccccc3CCc3ccccc32)CC1`?
mHTT CaM bind: 38.3; Pf apPOL inh: -1.0

Results for CC(C)(C)c1ccc(C2C3=C(CCCC3=O)NC3=C2C(=O)c2ccccc23)cc1 (stereo unspecified) ?
mHTT CaM bind: 63.0*; Pf apPOL inh: -12.6

Results for Cn1c(C(=O)NCCN2CCCCC2)cc2c1CCN(Cc1cccc(F)c1)C2 ?
mHTT CaM bind: 48.8; Pf apPOL inh: 4.0

Results for O=C1Nc2ccc(Br)cc2/C1=C/c1ccc(F)cc1 ?
mHTT CaM bind: 14.0; Pf apPOL inh: -0.1

How did COc1ccc(OC)c(S(=O)(=O)NCC2CC(=O)N(Cc3ccc(F)cc3)C2)c1 (stereo unspecified) do in these assays?
mHTT CaM bind: -5.5; Pf apPOL inh: 0.7

Results for COc1ccc(C2C=C(c3cccs3)Nc3ncnn32)cc1OC (stereo unspecified) ?
mHTT CaM bind: 6.0; Pf apPOL inh: -2.6

How did CCC(=O)N1CCN(C(C(=O)N2CCCCC2C)C2CCCC2)CC1 (stereo unspecified) do in these assays?
mHTT CaM bind: 9.9; Pf apPOL inh: -1.6

Results for Fc1cccc(CN2CCN(Cc3ccco3)CC2)c1 ?
mHTT CaM bind: -0.6; Pf apPOL inh: -3.7

How did C[C@H]1[C@@H](OC(=O)Oc2ccc([N+](=O)[O-])cc2)CC[C@@]23CCCN2C(=O)CCC[C@@H]13 do in these assays?
mHTT CaM bind: 9.7; Pf apPOL inh: -8.7

How did O=C(CSc1nc2c(c(=O)n1-c1ccccc1)SCC2)NCCc1ccccc1 do in these assays?
mHTT CaM bind: -3.0; Pf apPOL inh: 0.4
